Laboratory results taken from PubChem BioAssay AID743364 (National Center for Advancing Translational Sciences (NCATS), 2014).
Active and inactive are the calls of the source. Calls follow the shape of the dose curve; as a rule, active = well fitted curve in the direction sought with a large enough effect; inactive = no such curve, though single readings can be large or run the other way. Where a SMILES comes first, the peptide text is derived from it. [ ]: non-standard residue; d: D form. Orn = NCCC[C@H](N)C(=O)O

experiment: qHTS profiling of inhibitors of Plasmodium falciparum (3D7) proliferation (acoustic dispense); settings: P. falciparum 3D7 in erythrocytes, SYBR Green, 72 h; series mostly up to 49.8 µM; activity change: at the top concentration
Description: Plasmodium falciparum is a virulent malarial parasite that kills 1-2 million people worldwide each year. Transmitted by mosquitoes, the sporozoite form of the parasite enters the blood stream to infect hepatocytes, where they become merozoites that infect red blood cells (erythrocytes). Within erythrocytes, merozoites begin a […] cycle of growth and division, after which the parasite is released to infect new red blood cells. Gametocytes, which form within erythrocytes as well, circulate in the bloodstream and are ingested by the mosquito, thereby completing the life cycle. To profile malarial isolates for differential chemical responses and to identify inhibitors of malarial growth, an assay that measures P. falciparum growth and replication within erythrocytes was employed. This assay uses a DNA binding fluorescent dye (SYBR Green) to detect parasite DNA following cell lysis. Because mature erythrocytes lack DNA, only Plasmodium-derived DNA is detected.
The SYBR Green viability assay was adapted from a method described previously (Plouffe et al., 2008). For screening 3 ul culture medium was dispensed into 1536 well black clear bottom plates (Aurora Biotechnologies) using a Multidrop Combi (Thermo Fisher Scientific Inc.), 23 nL of compounds in DMSO were added by an acoustic dispenser (EDC Biosystems), and 5 ul of erythrocytes infected with P. falciparum (0.3% parasitemia, 2.5% hematocrit final concentration) were added. The plates were incubated at 37 C in a humidified incubator in 5% CO2 for 72 h, and 2 ul lysis buffer (20 mM Tris HCl, 10 mM EDTA, 0.16% saponin, 1.6% triton X, 10X SYBR Green I supplied as 10,000X […] by Invitrogen) was added to each well. The plates were mixed for 25 sec with gentle shaking and incubated overnight at room temperature in the dark. The following morning, fluorescence intensity at 485(14) nm excitation and 535(25) nm emission wavelengths was measured on an EnVision (Perkin Elmer) plate reader. Plate reads were normalized relative to the control inhibitor (0.29 uM artemisinin) and vehicle (DMSO) wells present on each plate and then corrected by an algorithm using vehicle-only control plates at the beginning and end of the compound plate stack.

Activity change, inactive:
CC(C)[C@H](C(=O)Nc1ccc(C(=O)NO)cc1)c1ccccc1 -0.681%
CC(C)Oc1cc(Nc2nc(N[C@@H](C)c3ccc(F)cn3)ncc2Cl)[nH]n1 0.271%
CCN(CC)CCCC(C)Nc1ccnc2cc(Cl)ccc12 (stereo not given) -1.35%
COc1cc([C@@H]2c3cc4c(cc3[C@@H](O[C@@H]3O[C@@H]5CO[C@@H](c6cccs6)O[C@@H]5[C@H](O)[C@@H]3O)[C@H]3COC(=O)[C@H]23)OCO4)cc(OC)c1O -0.633%
Cn1cnc(=N)c2[nH]cnc21 0.814%
c1cncc(CN2CCC(n3ncc4c(N5CCOCC5)nc(-c5ccc6[nH]ccc6c5)nc43)CC2)c1 0.532%
Cn1cc(CNCC2CCN(c3ncc(C(=O)NO)cn3)CC2)c2ccccc21 -1.05%
Cn1c(=O)c(-c2c(Cl)cccc2Cl)cc2cnc(Nc3cccc(C(=O)O)c3)nc21 4.94%
CC(C)C[C@H](NC(=O)[C@H](CCc1ccccc1)NC(=O)CN1CCOCC1)C(=O)N[C@@H](Cc1ccccc1)C(=O)N[C@@H](CC(C)C)C(=O)[C@@]1(C)CO1 0.444%
CCc1nc(N)nc(N)c1-c1ccc(Cl)cc1 3.48%
CS[C@H]1SC[C@@H]2C(=O)N(C)[C@H](C(C)C)C(=O)OC[C@H](NC(=O)c3cnc4ccccc4n3)C(=O)N[C@H](C)C(=O)N(C)[C@@H]1C(=O)N(C)[C@H](C(C)C)C(=O)OC[C@H](NC(=O)c1cnc3ccccc3n1)C(=O)N[C@H](C)C(=O)N2C -0.723%
Nc1cccc(-c2csc(NC(=O)CCCCCCC(=O)NO)n2)c1 -1.85%
Cc1[nH]c2ccccc2c1CCNCc1ccc(C=CC(=O)NO)cc1 -3.08%
CC=C1C2C=C(C)CC1(N)c1ccc(=O)[nH]c1C2 (stereo not given) 106%
Cc1cnc(Nc2ccc(CN3CCOCC3)cc2)nc1Nc1cccc(S(=O)(=O)NC(C)(C)C)c1 -2.12%
NC(=NCCCCCCN=C(N)N=C(N)Nc1ccc(Cl)cc1)N=C(N)Nc1ccc(Cl)cc1 6.59%
COc1cc2c(Oc3ccc(NC(=O)C4(C(=O)Nc5ccc(F)cc5)CC4)cc3F)ccnc2cc1OCCCN1CCOCC1 6.54%
C[C@H]1Cc2c([nH]c3cc(Cl)c(F)cc23)[C@@]2(N1)C(=O)Nc1ccc(Cl)cc12 -3.95%
CCN[C@H]1C[C@H](C)S(=O)(=O)c2sc(S(N)(=O)=O)cc21 -1.4%
CO[C@H]1O[C@@H]2O[C@@]3(C)CC[C@@H]4[C@@H](C)CC[C@@H]([C@H]1C)[C@@]24OO3 -0.464%
Cc1ccc([N+](=O)[O-])cc1S(=O)(=O)N(C)N=Cc1cnc2ccc(Br)cn12 -0.0818%
CC(C)N=C(N)N=C(N)Nc1ccc(Cl)cc1 0.148%
CO[C@H]1C=CC=C(C)C(=O)NC2=CC(=O)C(NCCN(C)C)=C(C[C@@H](C)C[C@H](OC)[C@@H](O)[C@@H](C)C=C(C)[C@@H]1OC(N)=O)C2=O 111%
C1CCC(C(CC2CCCCN2)C2CCCCC2)CC1 (stereo not given) 0.0017%
COc1cc(NC(C)CCCN)c2ncccc2c1 (stereo not given) 0.981%
O[C@H](c1cc(C(F)(F)F)nc2c(C(F)(F)F)cccc12)[C@H]1CCCCN1 0.467% [at 23.2 µM]
CC(C=CC(=O)NO)=C[C@@H](C)C(=O)c1ccc(N(C)C)cc1 -1.51%
O=C1C(=O)c2ccccc2C(O)=C1C1CCC(c2ccc(Cl)cc2)CC1 (stereo not given) 0.134%
CC(C)C[C@@H]1NC(=O)[C@H](CCCN)NC(=O)[C@H](C(C)C)NC(=O)[C@@H]2CCCN2C(=O)[C@@H](Cc2ccccc2)NC(=O)[C@H](CC(C)C)NC(=O)[C@H](CCCN)NC(=O)[C@H](C(C)C)NC(=O)[C@@H]2CCCN2C(=O)[C@@H](Cc2ccccc2)NC1=O (cyclo(V[Orn]L[dF]PV[Orn]L[dF]P)) 1.28%
O=C1c2c(O)ccc(O)c2C(=O)c2c(NCCNCCO)ccc(NCCNCCO)c21 -8.46%
O=C(Nc1cn[nH]c1-c1nc2ccc(CN3CCOCC3)cc2[nH]1)NC1CC1 2.4%
CC1(C)N=C(N)N=C(N)N1c1ccc(Cl)cc1 -0.763%
COC1=C2C[C@@H](C)C[C@H](OC)[C@@H](O)[C@@H](C)C=C(C)[C@H](OC(N)=O)[C@@H](OC)C=CC=C(C)C(=O)NC(=CC1=O)C2=O -1.59%
CN(Cc1cnc2nc(N)nc(N)c2n1)c1ccc(C(=O)N[C@@H](CCC(=O)O)C(=O)O)cc1 -0.179%
C=C[C@@H]1CN2CCC1C[C@@H]2C(O)c1ccnc2ccc(OC)cc12 (stereo not given in full) 4.64%
CSc1cccc(Nc2ncc3cc(-c4c(Cl)cccc4Cl)c(=O)n(C)c3n2)c1 -0.214%
O=C(Nc1ccc([N+](=O)[O-])cc1Cl)c1cc(Cl)ccc1O 78.1%
CN(C)c1ccc2nc3ccc(=[N+](C)C)cc-3sc2c1 26%
CC[C@H]1OC(=O)[C@H](C)C(=O)[C@H](C)[C@@H](O[C@H]2O[C@H](C)C[C@H](N(C)C)[C@@H]2O)[C@](C)(OC)C[C@@H](C)C(=O)[C@H](C)[C@H]2N(CCCCn3cnc(-c4cccnc4)c3)C(=O)O[C@]12C 0.612%
CCC(C=C[C@@H]1OC(=O)C=C[C@H]1C)=C[C@H](C)CC=CC(C)=C[C@@H](C)C(=O)[C@@H](C)[C@H](O)[C@@H](C)CC(C)=CC(=O)O 22.5% [at 1.88 µM]
